# Experimental data: PubChem BioAssay AID504910 (Southern Research Specialized Biocontainment Screening …, 2011)
# Entries with a potency or affinity are not part of this list. A number with no mark means an inactive call. How the calls were made is not given here.
# Assay: HepG2 cell cytotoxicity, cytotoxicity control, set 4 (AID 504910)
# Conditions: series mostly up to 50 µM; viability: at the top concentration
row,Compound,viability [%]
1,Cc1ccc(NC(=O)CSc2nc3ccccc3c(=O)[nH]2)cc1Cl,91.9
2,O=C(CSc1nc2ccccc2c(=O)[nH]1)NC1CCCCC1,95.5
3,O=C(CSc1ccccn1)NC1CCCCC1,94.3
4,Cc1ccc(NC(=O)COC(=O)CCc2c[nH]c3ccccc23)cc1[N+](=O)[O-],94.4
5,CC1CCN(C(=O)CSc2nc3ccccc3c(=O)[nH]2)CC1,89.3
6,O=C(CSc1nc2c(c(=O)[nH]1)CCC2)NC1CCCCC1,101
7,COc1c(N2CCNC(C)C2)c(F)cc2c(=O)c(C(=O)O)cn(C3CC3)c12 (stereo not given),91.9
8,O=C(CSc1nccc(=O)[nH]1)NC1CCCCC1,102
9,Cc1cccc(/C=C/C(=O)c2ccc([N+](=O)[O-])o2)c1,90.5
10,Cc1nc(SCc2ccccc2Cl)[nH]c(=O)c1C,96.9
